Measurements from paper PMC4552634, “A New Set of Chemical Starting Points with Plasmodium falciparum Transmission-Blocking Potential for Antimalarial Drug Discovery” (PLoS ONE, 2015).
Hit rate of the full screen: of about 13,000 compounds, about 3,200 (25%) showed an effect of 50% or more. The list shows a part of the results.

system: P. falciparum stage V gametocytes; set-up: BacTiter-Glo ATP luminescence viability of purified stage V gametocytes in 384-well plates, per cent inhibition versus DMSO; details: 48 h, 5 µM; inhibitor

Row | Compound | % Inhibition [%]
1 | O=C1CCCN1CCCNCc1ccc(-c2cccc(-c3nc4ccc(C(F)(F)F)cc4[nH]3)c2)cc1 [TCMDC-132752] | -22.52
2 | COc1ccc2nccc([C@@H](O)CN3CCC(NCc4cc5c(F)ccc(F)c5[nH]4)CC3)c2c1 [TCMDC-140739] | -16.25
3 | O=C(Nc1ccc(OC2CCN(Cc3ccccc3)C2)c(Cl)c1)c1ccc(F)cc1 (centres unmarked) [TCMDC-133972] | 8.518
4 | Cc1[nH]nc2ccc(-c3cc(OC[C@@H](N)Cc4ccccc4)cnc3-c3ccc(OCc4cccc(F)c4)cc3)cc12 [TCMDC-136225] | 97.54
5 | Cc1c(CNCCCNc2cc(=O)c3ccccc3[nH]2)sc(C(F)=C(F)F)c1Br [TCMDC-141189] | -2.633
6 | CC1CCN(C(=O)CSc2nc(-c3ccc(C(C)C)cc3)no2)CC1 [TCMDC-124746] | 17.92
7 | O=C(Nc1ccc(Cl)cc1)c1ccc(CN2CCCN(Cc3cccc(O)c3)CC2)cc1 [TCMDC-136406] | -22.52
8 | CN(C)C1CCN(CC#Cc2cc3ncnc(Nc4ccc(OCc5cccc(F)c5)c(Cl)c4)c3s2)CC1 [TCMDC-138804] | 11.68
9 | N#Cc1ccc(CN2CCC(Oc3ccc(NC(=O)c4cccs4)cc3)C2)cc1 (stereo not drawn) [TCMDC-133959] | 8.963
10 | N#Cc1cccc(-c2ccc(C(=O)Nc3ccc4c(c3)CCN(C3CCC3)CC4)cn2)c1 [TCMDC-135996] | -32.92
11 | CN(C)CCNCc1ccc(-c2ccc3c(Nc4ccc(Oc5ccccc5)cc4)ccnc3c2)o1 [TCMDC-138399] | 96.18
12 | CCN(CCCN1CCCCC1)c1cc(C)nc(Nc2ccc(C)c(Br)c2)n1 [TCMDC-132436] | 25.65
13 | Cc1nc2nc(N)nc(N)c2c(C)c1Cc1ccc(C(F)(F)F)cc1 [TCMDC-137656] | -0.8923
14 | CCCCc1ccc2[nH]c(NC(=O)OC)nc2c1 [TCMDC-131798] | -12.96
15 | Cc1cc(NN=Cc2cccc(Cl)c2)c2ccccc2n1 [TCMDC-142060] | -14.77
16 | CC(C)(C)c1ccc2nccc(Nc3cccc(O)c3)c2c1 [TCMDC-138884] | 71.55
17 | CC(C)CNCc1cccc(-c2cccc(CN(C(=O)NC3CCCCC3)C3CCN(Cc4ccccc4)CC3)c2)c1 [TCMDC-140627] | 95.46
18 | Nc1nc(F)nc2nc[nH]c12 [TCMDC-124283] | 4.967
19 | Cc1cccn2c(=O)c3cc(C(=O)NCCN4CCOCC4)c(=N)n(CCc4ccccc4)c3nc12 [TCMDC-124570] | 5.032
20 | CC(C)c1ccc(NS(=O)(=O)c2cccc(C(=O)NC3CCN(CC4CCCCC4)CC3)c2)cc1 [TCMDC-136739] | -17.03
21 | CN1CCCC(CN2CCN(Cc3ccc(-c4cccc(-c5nc6ccc(F)cc6[nH]5)c4)cc3)CC2)C1 (centres unmarked) [TCMDC-133883] | 67.8
22 | COc1ccc2c(N/N=C/c3ccccc3[N+](=O)[O-])cc(C)nc2c1 [TCMDC-142088] | -15.58
23 | CC(C)(CNC(=O)C1CCN(Cc2ccc(Cl)cc2)CC1)c1nc(-c2ccc(Cl)c(O)c2)c(-c2ccncc2)[nH]1 [TCMDC-141138] | -35.73

Row | Compound | % Inhibition [%]
24 | COc1ccc2ncc(F)c([C@H](O)CN3CCC(NCc4cc5c(cn4)OCCO5)CC3)c2c1 [TCMDC-135296] | -10.65
25 | Cc1ccccc1-c1nc2c(CN3CCC(O)(c4ccccc4)CC3)c(O)ccc2[nH]1 [TCMDC-136533] | 40.24
26 | COc1ccc2ncc(F)c(CCN3CCC4(CC3)COC(c3cc5c(cn3)OCCO5)=N4)c2n1 [TCMDC-135741] | 93.18
27 | CCOc1cc(C(=O)Nc2ccccc2N2CCN(S(C)(=O)=O)CC2)cc(OCC)c1OCC [TCMDC-124994] | 1.091
28 | CC(=O)Nc1ccc(CN2CCC(NC(=O)c3ccc(-c4ccc(N(C)C)cc4)s3)CC2)cc1 [TCMDC-134336] | 72.62
29 | O=C(Nc1ccc(Cn2ncc(N3CCCNCC3)c(Cl)c2=O)cc1)Nc1ccc(SC(F)(F)F)cc1 [TCMDC-133320] | -14.71
30 | CNCCNCc1cccc(-c2ccc(-c3nc4ccccc4[nH]3)s2)c1 [TCMDC-132823] | 28.05
31 | COC(=O)c1ccc(CCC(C)NCC(O)c2cccc(C(F)(F)F)c2)cc1 (stereo not drawn) [TCMDC-131440] | 17.3
32 | [O-][s+]1c(Cl)c(-c2ccc(Cl)cc2)c2ccc(Cl)cc21 (stereo not drawn) [TCMDC-124011] | 120.8
33 | Oc1ccc2nc(N3CCNCC3)nc(NCCCc3ccccc3)c2c1 [TCMDC-138362] | -3.438
34 | N#Cc1ccc2c(c1)CCN(CCC1CCC(NC(=O)/C=C/c3ccc4[nH]ccc4c3)CC1)CC2 (centres unmarked) [TCMDC-139666] | 5.34
35 | COc1cc(OC)c(NC(=O)C2c3ccccc3C(=O)N(C)C2c2cccs2)cc1Cl (centres unmarked) [TCMDC-125447] | 95.47
36 | Cc1cc(N2CCN(C)CC2)nc2ccc(NC(=O)c3cccc(N(C)C)c3)cc12 [TCMDC-124449] | 4.693
37 | COc1cc(NCC(O)CNc2cc(Cl)nc3ccccc23)nc2ccccc12 (centres unmarked) [TCMDC-139359] | 31.96
38 | COc1ccc(NC(=O)CCNc2cc(C)nc(NCCc3ccc(F)cc3)n2)cc1 [TCMDC-134864] | 55.47
39 | COc1cccc2cc(C(=O)N[C@@H](CC(C)C)C(=O)N[C@H](/C=N/N3C(=O)CN(Cc4ccccc4)C3=O)CCc3ccccc3)oc12 [TCMDC-136198] | -10.77
40 | O=C(NCCN1CCOCC1)c1ccc(O)c(-c2cccc(C(F)(F)F)c2)c1 [TCMDC-140162] | 21.52
41 | Cc1cc(=O)[nH]c2cc(Nc3ccnc(Nc4cccc(C(N)=O)c4)n3)ccc12 [TCMDC-138710] | 20.95
42 | CN1CC[C@@H](Oc2cc(C(=O)NCc3ccc(Cl)c(Cl)c3)ccc2C(F)(F)F)C1 [TCMDC-136228] | 28.38
43 | COc1ccccc1C(=O)Nc1ccc(Nc2nc(C)cc(N3CCOCC3)n2)cc1 [TCMDC-124706] | 21.35
44 | C=C(C)Cn1cc(C2CCN(CCCCNC(=O)c3sc(-c4ccc(Cl)cc4Cl)nc3CO)CC2)c2ccccc21 [TCMDC-138873] | -30.06
45 | O=C(Cn1cnc2c(nnn2Cc2ccccc2F)c1=O)Nc1ccc2c(c1)OCCO2 [TCMDC-124462] | -30.94
46 | O=C(c1ccco1)N1CCN(c2ccc([N+](=O)[O-])c(NC3CC3)c2)CC1 [TCMDC-125397] | 97.95

Row | Compound | % Inhibition [%]
47 | CCCC(C)N(Cc1ccc(C(C)(C)C)cc1)C(=O)c1cccc(OC)c1 (centres unmarked) [TCMDC-139783] | -10.58
48 | O=[N+]([O-])c1ccc(-c2nc3cc(C4=NC5CCCCC5N4)ccc3[nH]2)cc1 (centres unmarked) [TCMDC-137220] | 5.239
49 | COC(=O)c1cccc(CNCc2cccc(-c3ccc(-c4nc5cccc(C)c5[nH]4)cc3)c2)c1.O=C(O)C(F)(F)F [TCMDC-132952] | 25.59
50 | c1ncc(CCNc2nc(Nc3ccc4c(c3)OCO4)nc(NC3CCCC3)n2)[nH]1 [TCMDC-139739] | 13.1
51 | CCCNC(=O)c1cncc(-c2cccc(CNC3Cc4ccccc4C3)c2)c1 [TCMDC-134220] | -28.4
52 | O=C(Nc1cccc(-c2nn3ccccc3c2-c2ccnc(Nc3cccc(C(F)(F)F)c3)n2)c1)c1c(F)cccc1F [TCMDC-135527] | -78.64
53 | Cc1ccc2nc(C)cc(N/N=C/c3ccccc3[N+](=O)[O-])c2c1 [TCMDC-123975] | -3.364
54 | COc1ccc(-c2ccc(NC(=O)c3ccc(C#N)cc3)cc2)cc1CN1CCCC1 [TCMDC-132519] | 46.41
55 | Nc1ncc(-c2cccc(CCN3CCOCC3)c2)cc1-c1nc2ccc(Br)cc2[nH]1 [TCMDC-133135] | 15.3
56 | NC1CCCN(Cc2cccc(-c3cccc(-c4nc5ccccc5[nH]4)c3)c2)C1 (centres unmarked) [TCMDC-133877] | 56.31
57 | CCOc1ccc(C(Cc2ccccc2)NC(=O)c2cccnc2)cc1OCC (centres unmarked) [TCMDC-124519] | 50.66
58 | CC(C)CCN1CCC(Oc2ccc(NC(=O)c3ccco3)cc2Cl)CC1 [TCMDC-133976] | 100.7
59 | CCCCCCCC/C=C\CCCCCCCC(=O)NCc1ccc(O)c(OC)c1 [TCMDC-124289] | 45.72
60 | NC(N)=Nc1ccc(OCCCCCOc2ccc(N=C(N)N)cc2)cc1 [TCMDC-137482] | 39.96
61 | c1ccc(CN2CCC(NCc3ccc(-c4cccc(CNC5CCCC5)c4)cc3)CC2)cc1 [TCMDC-140491] | 106.1
62 | Cc1cc(N2CCOCC2)nc(Nc2ccc(NC(=O)Nc3ccc(F)cc3)cc2)n1 [TCMDC-124956] | -1.746
63 | COc1ccc2ccccc2c1CCCCN1CCN(CC(c2ccc(F)cc2)N2CCN(C3CCCC3)CC2)CC1 (stereo not drawn) [TCMDC-135865] | -18.03
64 | NS(=O)(=O)CCc1cccc(Nc2nccc(-c3c(-c4cccc(NC(=O)c5c(F)cccc5F)c4)nn4ccccc34)n2)c1 [TCMDC-135791] | -73.1
65 | CCCc1cc(C)ccc1OCCCON1C(NC(=O)OCC)=NC(NC(=O)OCC)=NC1(C)C [TCMDC-131343] | 12.88
66 | Cc1ccc(C(=O)N2CCN(Cc3nccs3)CC2)cc1 [TCMDC-140738] | 3.888
67 | COCc1cccc(-c2cc(-c3ccc(S(C)(=O)=O)cc3)cnc2N)c1 [TCMDC-133342] | 35.59
68 | CC(CCON1C(N)=NC(N)=NC1(C)C)c1ccc(Cl)cc1 (centres unmarked) [TCMDC-131721] | 15.12
